The text below walks through data of PubChem BioAssay (NCATS).

Experiment [1] in a line: NS1 protein of Zika virus - qHTS assay to identify small molecule inhibitors in human HEK 293 cells (AID 1347053). Also: nearly all actives have a fitted effect of over 55% in size. Also: potency is read from the fitted curve at half-maximal effect. In short, it runs like this:
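Compound-treated (1 h pre-infection) HEK 293 cells infected with ZIKV MR766, MOI = 0.5; after 24 h at 37 C, NS1 read by TR-FRET; data normalized to uninfected and infected controls.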

A short description of experiment [2]: qHTS for Inhibitors of the Functional Ribonucleoprotein Complex (vRNP) of Lassa (LASV) Arenavirus: LASV Primary Screen - GLuc reporter signal (AID 1347082; calls by dose curve; tested in HEK293 reporter line; also: nearly all actives have a fitted effect of over 60% in size). For orientation: qHTS replaces the single test concentration by a dilution series.
A short description of experiment [3]: qHTS for Inhibitors of the Functional Ribonucleoprotein Complex (vRNP) of Lassa (LASV) Arenavirus: Viability assay - alamar blue signal for LASV Primary Screen (AID 1347083; calls by dose curve; tested in HEK293 reporter line; also: nearly all actives have a fitted effect of over 80% in size).
A short description of experiment [4]: qHTS for Inhibitors of the Functional Ribonucleoprotein Complex (vRNP) of Lymphocytic Choriomeningitis Arenaviruses (LCMV): Viability assay - alamar blue signal for LCMV Primary Screen (AID 1347085; calls by dose curve; tested in HEK293 reporter line; also: nearly all actives have a fitted effect of over 80% in size).
The nature of experiment [5]: qHTS assay to identify small molecule inhibitors of chordoma cells - UCH-2 (AID 1259356).
Experiment [6] in a line: P-glycoprotein substrates identified in KB-8-5-11 adenocarcinoma cell line, qHTS therapeutic library screen (AID 1346987). Also: nearly all actives have a fitted effect of over 65% in size. In short, it runs like this: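 Luminescence from CellTiter-Glo, read 5 min after addition, quantified survival of KB-8-5-11 (P-gp-overexpressing) cells exposed to compounds for 72 h. AC50 was derived from concentration-response curves.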
Experiment [7] can be described thus: P-glycoprotein substrates identified in KB-3-1 adenocarcinoma cell line, qHTS therapeutic library screen (AID 1346986). Also: nearly all actives have a fitted effect of over 60% in size. Particulars: KB-3-1 parental cells viability, CellTiter-Glo, 72 h; at 44.5 µM (top of the series). In short, it runs like this: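 Viability read by CellTiter-Glo after 72 h compound exposure in dose-response of KB-3-1 and KB-8-5-11 (P-gp-high) cells. Hits needed AC50 < 10 uM, >50% maximum response and curve class -1.1 to -2.4. Cherry-picks retested ± tariquidar, including pcDNA/MDR-19 HEK-293 pair.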

The structures appear in SMILES notation. Inconclusive results are not listed. Active and inactive are the calls of the source. Unless noted, calls follow the shape of the dose curve; as a rule, active = well fitted curve in the direction sought with a large enough effect; inconclusive = small, poorly fitted or top-dose-only effect, or another doubt; inactive = no such curve, though single readings can be large; an effect the other way counts as inactive or inconclusive.

Regarding `C[C@]12CC[C@H]3[C@@H](CCC4=CC(=O)CC[C@@]43C)[C@@H]1CC[C@@H]2C(=O)O`, the Potency entry in experiment [1], in experiment [2], in experiment [3] and in experiment [4] was “inactive” throughout.

`COc1cc(CC(C)N)c(OC)cc1Br` (stereo not given): the Potency entry in experiment [1] and in experiment [2] was “inactive” each time.

In the case of `Clc1ccc(C(OCCN2CCCCC2)c2ccccc2)cc1` (stereo not given), the Potency entry in experiment [5], in experiment [1], in experiment [2], in experiment [3] and in experiment [4] was “inactive” in each case.

`CC1N=C(N)OC1c1ccccc1` (stereo not given): the Potency result in experiment [6], in experiment [1], in experiment [2], in experiment [3] and in experiment [4] was “inactive” in each case.

`O=C(CBr)Nc1ccc(Cl)cc1C(=O)c1ccccc1F`: the Potency entry in experiment [1], in experiment [2], in experiment [3] and in experiment [4] was “inactive” in each case.

For `CCO[C@H]1O[C@@H]2OC3(C)CC[C@H]4[C@H](C)CC[C@@H]([C@H]1C)[C@@]24OO3`, the Potency result in experiment [1] and in experiment [2] was “inactive” in each case.

With `COc1ccc(OC)c(CC(C)N)c1` (stereo not given), the Potency entry in experiment [6], in experiment [1], in experiment [2], in experiment [3] and in experiment [4] was “inactive” in each case.

For `O=C(CCl)c1ccc(Cl)cc1Cl`, the Potency entry in experiment [1], in experiment [2], in experiment [3] and in experiment [4] was “inactive” in each case.

In the case of `CNC(C)Cc1ccc2c(c1)OCO2` (stereo not given), the Potency result in experiment [6], in experiment [1], in experiment [2], in experiment [3] and in experiment [4] was “inactive” in each case.

Consider `Cc1nc2ccccc2c(=O)n1-c1ccccc1Cl`, for which the Potency result in experiment [6], in experiment [1], in experiment [2], in experiment [3] and in experiment [4] was “inactive” each time.

Regarding `CCC(=O)C(CCN(C)C)(c1ccccc1)c1ccccc1`, the Potency entry in experiment [1], in experiment [2] and in experiment [3] was “inactive” in each case.

For the compound `CC[C@H](O)C(C[C@H](C)N(C)C)(c1ccccc1)c1ccccc1`, the Potency result in experiment [1] was “inactive”.

`C[C@H]1CNCCc2ccc(Cl)cc21`: the Potency result in experiment [1], in experiment [2], in experiment [3] and in experiment [4] was “inactive” each time.

On to `CCOC(C(=O)OCCN(C)C)(c1ccccc1)c1ccccc1`, for which the Potency entry in experiment [1], in experiment [2], in experiment [3] and in experiment [4] was “inactive” throughout.

For `CN(C)CCc1c[nH]c2ccccc12`, the Potency result in experiment [6], in experiment [1], in experiment [2], in experiment [3] and in experiment [4] was “inactive” throughout.

Consider `Cc1nnc2n1-c1sc(CCC(=O)N3CCOCC3)cc1C(c1ccccc1Cl)=NC2`, for which the Potency result in experiment [6], in experiment [1], in experiment [2], in experiment [3] and in experiment [4] was “inactive” each time.

In the case of `O=C(N[C@H]1N=C(c2ccccc2F)c2cccc3c2N(CC3)C1=O)c1cc2ccccc2[nH]1`, in experiment [7], the outcome was inactive. Also, the Potency result in experiment [6], in experiment [1], in experiment [2], in experiment [3] and in experiment [4] was “inactive” in each case.

On to `CN(C)C(=O)Oc1cc(OC(=O)N(C)C)cc(C(O)CNC(C)(C)C)c1` (stereo not given), for which the Potency entry in experiment [5], in experiment [1], in experiment [2] and in experiment [4] was “inactive” each time.

On to `CC1COC2(c3ccccc3Cl)c3cc(Cl)ccc3NC(=O)CN12` (stereo not given), for which the Potency entry in experiment [1], in experiment [2], in experiment [3] and in experiment [4] was “inactive” throughout.

For `CCOC(=O)C(c1c(O)c2ccccc2oc1=O)c1c(O)c2ccccc2oc1=O`, the Potency entry in experiment [1], in experiment [2], in experiment [3] and in experiment [4] was “inactive” each time.

For the compound `c1ccc2c(c1)Sc1ccccc1N2CC1CN2CCC1CC2` (stereo not given), the Potency in experiment [1] was 3.16 µM (active). In addition, the Potency entry in experiment [2] was “inactive”.

`COc1cc(CC(C)N)cc2c1OCO2` (stereo not given): the Potency result in experiment [6], in experiment [1], in experiment [2], in experiment [3] and in experiment [4] was “inactive” each time.

`COc1ccc2c3c1O[C@H]1[C@@H](O)C=C[C@H]4[C@@H](C2)N(C)CC[C@@]341`: the Potency entry in experiment [6] is “inactive”.

In the case of `CCC(=O)OC1(c2ccccc2)CCN(C)CC1`, the Potency result in experiment [6], in experiment [1], in experiment [2], in experiment [3] and in experiment [4] was “inactive” each time.

Regarding `C1CN2CCC1CC2`, the Potency entry in experiment [1], in experiment [2], in experiment [3] and in experiment [4] was “inactive” each time.

For `CCC(OC(C)=O)C(CC(C)NC)(c1ccccc1)c1ccccc1` (stereo not given), the Potency entry in experiment [1] and in experiment [2] was “inactive” in each case.

Consider `CN(C)CCc1c[nH]c2cccc(O)c12`, for which the Potency entry in experiment [6], in experiment [1], in experiment [2], in experiment [3] and in experiment [4] was “inactive” each time.

On to `CC[C@H]1C[C@H]2[C@@H]3CCC4=CC(=O)CC[C@@H]4[C@H]3CC[C@]2(C)[C@H]1O`, for which the result in experiment [7] was inactive. Besides, the Potency entry in experiment [1], in experiment [2], in experiment [3] and in experiment [4] was “inactive” throughout.

Regarding `CCCCC1C(=O)NC(=O)N(C2CCCCC2)C1=O` (stereo not given), the Potency result in experiment [6], in experiment [2], in experiment [3] and in experiment [4] was “inactive” in each case.

Take `CCOC(=O)c1ncn2c1CN(C)C(=O)c1c(I)cccc1-2`: the Potency entry in experiment [6], in experiment [1], in experiment [2], in experiment [3] and in experiment [4] was “inactive” each time.

Take `C[C@H](CN1CCOCC1)C(C(=O)N1CCCC1)(c1ccccc1)c1ccccc1`: the Potency entry in experiment [1] was “inactive”.

On to `CN1[C@@H]2CC[C@H]1CC(OC(=O)c1cc(Cl)cc(Cl)c1)C2` (stereo not given in full), for which the Potency result in experiment [5], in experiment [1], in experiment [2], in experiment [3] and in experiment [4] was “inactive” in each case.

`COP(=S)(OC)Oc1ccc(S(N)(=O)=O)cc1`: the Potency entry in experiment [6], in experiment [1], in experiment [2], in experiment [3] and in experiment [4] was “inactive” throughout.

As for `COc1ccc2c(C(=O)c3ccc(Cl)cc3)c(C)n(CC(=O)O)c2c1`, the result in experiment [7] was inactive. Besides, the Potency entry in experiment [6] and in experiment [1] was “inactive” in each case.

Take `CN1C(=O)CN=C(c2ccccc2)c2cc(Cl)ccc21`: the Potency result in experiment [1], in experiment [2], in experiment [3] and in experiment [4] was “inactive” throughout.

In the case of `COc1cc(C[C@@H](C)N)c(OC)cc1C`, the Potency result in experiment [1], in experiment [2], in experiment [3] and in experiment [4] was “inactive” in each case.

Regarding `O=C(O)Cc1ccccc1`, the Potency entry in experiment [1], in experiment [2], in experiment [3] and in experiment [4] was “inactive” each time.
